Test results taken from PubChem BioAssay (NCATS).
Values joined by “and” are separate entries in the source; they are usually repeats but may differ in a detail not shown here. Equal entries are not always repeated. Records with an inconclusive call do not appear. Unmarked numbers belong to inactive results. Active and inactive are the calls of the source. Calls come from the whole dose curve; as a rule, active = well fitted curve in either direction with a large enough effect (not every such curve was filed as active); inconclusive = small, poorly fitted or top-dose-only effect, or another doubt; inactive = flat fitted curve, though single readings scatter.

Test: AP1 Signaling Pathway (AID 357);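 note: ME-180 reporter cells stimulated with EGF at its EC50 level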
Settings: ME-180 AP-1-bla reporter, EGF-induced, beta-lactamase ratio, 5 h; at 7.69 µM (top of the series)
Text: NCGC Assay Overview: Activator protein-1 (AP-1), a transcription factor, plays an important role in tumor genesis by regulating genes involved in cell proliferation, differentiation, apoptosis, and angiogenesis. AP-1 activity is induced by a complex network of signaling pathways that involves extracellular signals, such as growth factors. The AP-1 protein complex formed from c-Fos and c-Jun binding to the AP-1 response element results in transcriptional activation of genes containing such elements within their promoter. Low molecular weight molecules have been discovered and developed to modulate various components of these signaling pathways, for example, MAP kinase inhibitors. However, many points of pathway modulation remain untested due to the lack of chemical probes making this signaling locus of general interest. Using a beta-lactamase reporter-gene under control of the AP-1 response element, a cell-based assay [CellSensor(TM) AP-1-bla ME-180 developed by Invitrogen Corp.] was used to measure EGF-induced signaling. Library compounds were measured for their ability to modulate positively or negatively the action of EC50 EGF on reporter gene activity. Compounds were screened in a titration series in 1536-well format. Positive and negative modulators were identified based on the AC50 values derived from the screening data.
NCGC Assay Protocol Summary: 2500 cells/5uL in Opti-MEM medium containing 0.5% dialyzed FBS, 0.1 mM NEAA, 1 mM sodium pyruvate and 10 mM HEPES was dispensed into 1536-well plates and cells were cultured at 37 degrees Celsius overnight. […] After centrifugation at 1000 rpm for 2 seconds the plates were incubated at 37 degrees Celsius for 5 hours. 1 uL of CCF4-dye mixture was added to each well. After incubated at room temperature for 2.5 hours the plates were measured on an EnVision plate reader at Excitation 405nm, Emission1=460nm and Emission 2=530nm. The %Activity was determined from the ratio of 460nm/530nm.
% is set by controls: 0 for no effect and ±100 for the full control effect.

SMILES	activity change, negative = inhibition [%]
c1cnc2c(c1)ccc1cccnc12	-13.2
O=C(O)CC[C@@H](C(=O)O)N1C(=O)c2ccccc2C1=O	-7.49
Clc1ccccc1-c1nc(-c2ccncc2)no1	-0.307

Same assay, conditions: ME-180 AP-1-bla reporter, EGF-induced, beta-lactamase ratio, 5 h; at 17.2 µM (top of the series)

SMILES	activity change, negative = inhibition
CC(C)Cc1ccc([C@H](C)C(=O)O)cc1	-1.53%
OC[C@H]1O[C@@H](n2cnc3c(NC4CCCC4)ncnc32)[C@H](O)[C@@H]1O	4.32%
Nc1ccc(O)c(C(=O)O)c1	12.5%
Cc1nc2sccn2c(=O)c1CCN1CCC(=C(c2ccccc2)c2ccc(F)cc2)CC1	-10.2%
O=c1[nH]c2ccccc2n1CCCN1CCN(C(c2ccccc2)c2ccccc2)CC1	-6.95%
CC1(C)S[C@@H]2[C@H](NC(=O)[C@H](N)c3ccccc3)C(=O)N2[C@H]1C(=O)O	6.1%
O=C(O)Cc1ccc(-c2ccccc2)cc1	3.75% and 6.11%
O=C(O)c1ccccc1Nc1cccc(C(F)(F)F)c1	-4.38% and -13.2%
Nc1nc(Cl)nc2c1ncn2[C@@H]1O[C@H](CO)[C@@H](O)[C@H]1O	0.568%
OC[C@H]1O[C@@H](n2cnc3c(Nc4ccccc4)ncnc32)[C@H](O)[C@@H]1O	0.891%
CCCSc1ccc2nc(NC(=O)OC)[nH]c2c1	11.3% and 5.12%
Nc1ccc(C(=O)O)c(O)c1	2.89% and -3.6%

Same assay, conditions: ME-180 (cervical carcinoma) AP-1-bla reporter, EGF-induced, beta-lactamase ratio, 5 h; at 38 µM (top of the series)

SMILES	activity change, negative = inhibition
CN(C)c1nc(N)c(C(=O)N=C(N)N)nc1Cl	10.7%
CN=c1nc(-c2ccccc2)n(-c2ccccc2)s1	20.8%
Cc1cc(NC(=O)Nc2ccc3c(ccn3C)c2)sn1	-21.3%
CC(=O)SCC[N+](C)(C)C	9.91%
CCCN(CC1CC1)c1nc(C)nc(Nc2c(Cl)cc(Cl)cc2Cl)c1Cl	18.7%
O=Nc1ccc2oc(=O)ccc2c1	22.8%
O=C(c1cc(O)c(O)c([N+](=O)[O-])c1)c1ccccc1F	-17.8%
NCCCCC(=O)O	-6.31%
Clc1ccc(N2CCN(Cc3c[nH]c4ncccc34)CC2)cc1	-4.78%
CC(C)Cc1ccc([C@H](C)C(=O)O)cc1	-1.91% and 13.2%
O=c1[nH]c2cc(Cl)c(Cl)cc2[nH]c1=O	-8.09%
CC1(C)CCC=[N+]1[O-]	-4.03%
CCCn1c(=O)c2[nH]c(-c3ccc(OCC(=O)NCCN)cc3)nc2n(CCC)c1=O	6.39%
c1cnc2c(c1)ccc1cccnc12	0.206%
N[C@H](CCCP(=O)(O)O)C(=O)O	-8.4%
O=C(O)CC[C@@H](C(=O)O)N1C(=O)c2ccccc2C1=O	3.98%
C=C[C@H]1CN2CC[C@@H]1C[C@@H]2[C@@H](O)c1ccnc2ccc(OC)cc12	0.0731% and 9.28%
Cc1nc2sccn2c(=O)c1CCN1CCC(=C(c2ccccc2)c2ccc(F)cc2)CC1	8.49%
O=c1[nH]c2ccccc2n1CCCN1CCN(C(c2ccccc2)c2ccccc2)CC1	-17.6%
N#C/C(=C\c1ccc(O)c(O)c1)C(=O)c1ccc(O)c(O)c1	-8.79%
COc1ccccc1CNCCCCCCNCCCCCCCCNCCCCCCNCc1ccccc1OC	-8.92%
O=C(O)c1cc(=O)c2ccccc2[nH]1	5.32%
O=C1C(SCCO)=C(SCCO)C(=O)c2ccccc21	-104% (active)
N=C(N)SCCc1ccc(CCSC(=N)N)cc1	14.8%
Fc1ccc(C(OCCCc2cnc[nH]2)c2ccc(F)cc2)cc1	26.5%
